TWEAK Fn14 block – inhibitors of TWEAK-Fn14 interaction signaling; TWEAK-stimulated Fn14 reporter cells, luciferase luminescence, 8 h; inhibition, % at 10 µM; 360,000 tested, 2% active; AID 1159606; in the data active means inhibition above about 50%
TROY NFkB inh – TROY signaling inhibition; 360,000 tested, 0.98% active; Q293 LMP1-TROYcd NF-kB luciferase reporter, 4 h; inhibition, % at 10 µM;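 active means compounds whose plate-normalised and pattern-corrected inhibition of the luciferase reporter signal at the single screening dose is 50% or more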
LGR2 antag – inhibitors of bursicon-induced Drosophila LGR2 receptor cAMP signaling. HEK293 LGR2, CRE-luciferase, bursicon-stimulated, 4 h. inhibition, % at 9.99 µM. 380,000 tested, 0.35% active;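 active means drop in luminescence signal, shown as inhibition above about 50% in the replicate tests, limit read from the data, passing the limit was not always enough; inconclusive means probably only some replicates passing the limit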;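 further: agonist challenge used bursicon conditioned medium at about half maximal strength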
EWS-Fli inh – inhibitors of EWS/Fli oncoprotein transcriptional activity; AID 651661; A673 NR0B1-luciferase reporter, viability-normalised; 350,000 tested, 0.67% active; inhibition, % at 12.6 µM;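 active means mean inhibition of at least 50% after viability correction, with every replicate also passing that limit; inconclusive means mean reaches 50% but only one of two replicates passes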;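 further: firefly luciferase signal divided by Alamar Blue viability fluorescence both relative to DMSO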
EBV LMP1 NFkB – inhibitors of Epstein-Barr LMP1-induced NF-kappaB reporter. 350,000 tested, 0.69% active. inhibition, % at 12.5 µM. LMP1-induced NF-kappaB luciferase reporter cells, luminescence; in the data active means inhibition above about 41%; inconclusive means no clear call, values can overlap the other calls
Of the large screens only hits and unclear results are named; the others gave an inactive call; ! = not active in a repeat. In the library only some 2.5% were active in any assay of this set; here they are far more common.

O=[N+]([O-])c1c(NCCCO)cc(SCc2ccco2)c2nonc12	none
COc1ccc(CN(C)C[C@H]2OCCCC[C@@H](C)Oc3ccc(NC(=O)Nc4cccc5ccccc45)cc3C(=O)N([C@@H](C)CO)C[C@@H]2C)cc1	EWS-Fli inh 80 (no result: TWEAK Fn14 block, TROY NFkB inh, EBV LMP1 NFkB)
CC(=O)N1[C@@H](CO)[C@H](c2ccccc2)[C@@H]1CN(C(=O)NC(C)C)C1CCCC1	none (no result: TWEAK Fn14 block, TROY NFkB inh, EBV LMP1 NFkB)
C#CCN(C[C@@H]1[C@@H](OC(=O)NC2CCCC2)[C@@H](OC(=O)NC2CCCC2)Cn2c(=O)ccc(=O)n21)S(=O)(=O)c1ccc(C)cc1	TWEAK Fn14 block 72, LGR2 antag 66, EWS-Fli inh 68
CCN(CC)C(=O)c1cccc(-c2csc(C(C)(O)c3cccc(F)c3)n2)c1 (stereo not given)	TWEAK Fn14 block 53 (no result: EBV LMP1 NFkB)
CN(C)S(=O)(=O)N1CCN(S(=O)(=O)c2ccc3ccccc3c2)CC1	none
C[C@H]1CCCCO[C@@H](CN(C)C(=O)Nc2ccc(C(F)(F)F)cc2)[C@@H](C)CN([C@@H](C)CO)C(=O)c2cc(NC(=O)NC3CCCCC3)ccc2O1	none (no result: TWEAK Fn14 block, TROY NFkB inh, EBV LMP1 NFkB)
N#Cc1nc(Nc2cccc(Cl)c2)c2ncn(C3CCCC3)c2n1	TWEAK Fn14 block 87
CCCCCCCCCCCCCCCC[n+]1ccccc1	TWEAK Fn14 block 77!, TROY NFkB inh 52!, LGR2 antag 61!, EWS-Fli inh 60
Cc1ccc(S(=O)(=O)N2C[C@@H](O)COC[C@H]3O[C@H](CC(=O)N[C@H]4CCN(Cc5ccccc5)C4)CC[C@@H]32)cc1	none (no result: TWEAK Fn14 block, TROY NFkB inh, EBV LMP1 NFkB)
CN(CCC#N)c1ccc(/C=C(\C#N)c2ccccn2)cc1	TWEAK Fn14 block 52, LGR2 antag 73
O=C(N/N=C/c1c[nH]c2ccccc12)c1cc(-c2ccc(-c3ccccc3)cc2)n[nH]1	TWEAK Fn14 block 67 (no result: LGR2 antag, EWS-Fli inh)
Cc1nc(N2CCN(Cc3ccccc3)CC2)nc2c1CCC2	TWEAK Fn14 block 60
CN1C(=O)c2cc(NC(=O)Nc3ccccc3Cl)ccc2OC[C@@H]2O[C@H](CC(=O)O)CC[C@H]21	none (no result: TWEAK Fn14 block, TROY NFkB inh, EBV LMP1 NFkB)
Cc1oc2c(c1C(=O)O)C(=O)c1ccccc1C2=O	none
CC(=O)C(C(c1ccccc1)c1c[nH]c2ccccc12)[N+](=O)[O-] (stereo not given)	EWS-Fli inh 51.3
Nc1ccc(-c2nc3c(Cl)cc(N)cc3[nH]2)cc1	TWEAK Fn14 block 67, TROY NFkB inh 62 (no result: LGR2 antag, EWS-Fli inh)
Cc1noc(C)c1NC(=O)N[C@H]1CC[C@@H](CC(=O)N2CCCCC2)O[C@H]1CO	none (no result: TWEAK Fn14 block, TROY NFkB inh, EBV LMP1 NFkB)
O=[N+]([O-])c1ccc(NS(=O)(=O)c2ccc(Cl)c(Cl)c2)cc1	TROY NFkB inh 55 (no result: EBV LMP1 NFkB)
Cn1c(-c2ncc(F)cc2F)cc2onc(-c3c(F)cccc3Cl)c2c1=O	none
C[C@H]1CN([C@@H](C)CO)C(=O)c2cc(NC(=O)NC3CCCCC3)ccc2O[C@@H]1CN(C)C(=O)Nc1ccc(C(F)(F)F)cc1	none (no result: TWEAK Fn14 block, TROY NFkB inh, EBV LMP1 NFkB)
COc1ccc(NC(=S)Nc2ccc3nc(C)c(C)nc3c2)cc1	none (no result: LGR2 antag, EWS-Fli inh)
Cc1ccccc1-c1nc2cc(N)ccc2o1	none
COc1cc(/C=N/NC(=O)c2cc(-c3ccc4c(c3)OCO4)n[nH]2)ccc1O	TWEAK Fn14 block 51
O=C(C[C@H]1CC[C@H](NC(=O)Nc2cccc(F)c2)[C@H](CO)O1)NCC1CCCCC1	none (no result: TWEAK Fn14 block, TROY NFkB inh, EBV LMP1 NFkB)
O=C(NCCN1C(=O)S/C(=C\c2ccc(OC(F)F)cc2)C1=O)c1cnccn1	EWS-Fli inh 59
CCCNC(=O)[C@@H]1[C@@H](CO)[C@@H]2Cn3c(cccc3=O)[C@@H]2N1CC1CC1	none (no result: TWEAK Fn14 block, TROY NFkB inh, EBV LMP1 NFkB)
C[C@@H]1CN([C@H](C)CO)C(=O)c2cc(-c3ccccc3)cnc2O[C@@H]1CN(C)C(=O)Cc1ccccn1	none (no result: TWEAK Fn14 block, TROY NFkB inh, EBV LMP1 NFkB)
COc1cccc(CN2CC3(CCN(Cc4ccccn4)CC3)c3c([nH]c4cc(OC)ccc34)[C@H]2CO)c1	none (no result: TWEAK Fn14 block, TROY NFkB inh, EBV LMP1 NFkB)
COc1ccc(-c2cnnc(N/N=C/c3ccc(-c4ccc([N+](=O)[O-])cc4)o3)n2)cc1	EWS-Fli inh 53
COc1ccc(CCNC(=O)COC(=O)C23CC4CC(CC(Br)(C4)C2)C3)cc1	TWEAK Fn14 block 70 (no result: LGR2 antag)
CSc1ccc(NC(=O)NCCN2CCc3ccccc3C2)cc1	none (no result: EWS-Fli inh)
Cc1cccc(NC(=O)c2onc3c2CCCC3)n1	TWEAK Fn14 block 80, TROY NFkB inh 52, LGR2 antag 77, EWS-Fli inh 71
O=C(CCl)N1CCN(S(=O)(=O)c2ccc3ccccc3c2)CC1	EWS-Fli inh 60
C=CC[C@@H](CC(=O)N[C@H](CO)Cc1ccccc1)C(=O)N[C@H](COC(=O)[C@@H](CC=C)Cc1ccc(F)cc1)Cc1c[nH]c2ccccc12	TWEAK Fn14 block 66, TROY NFkB inh 69
C[C@H](CO)N1C[C@H](C)[C@H](CN(C)Cc2ccccc2)OCc2ccccc2-c2ccccc2C1=O	EWS-Fli inh 70 (no result: TWEAK Fn14 block, TROY NFkB inh, EBV LMP1 NFkB)
Cc1ccc(S(=O)(=O)N[C@@H]2CC[C@H](CC(=O)NCc3ccc(Cl)c(Cl)c3)O[C@H]2CO)cc1	none (no result: TWEAK Fn14 block, TROY NFkB inh, EBV LMP1 NFkB)
COc1ccc(C(=O)/C(C#N)=N/Nc2ccc([N+](=O)[O-])cc2)cc1	TWEAK Fn14 block 59, TROY NFkB inh 63
COc1cccc(N2CC(=O)N(NC(=O)c3sc4nc(C)cc(C)c4c3N)CC2=O)c1	none
Cc1noc(C)c1NC(=O)Nc1cccc2c1O[C@@H](CN(C)C(=O)Nc1ccccc1)[C@@H](C)CN([C@H](C)CO)C2=O	none (no result: TWEAK Fn14 block, TROY NFkB inh, EBV LMP1 NFkB)
CO[C@@H]1CN(C)C(=O)c2ccc(NS(=O)(=O)c3cn(C)cn3)cc2OC[C@@H](C)NC[C@@H]1C	none (no result: TWEAK Fn14 block, TROY NFkB inh, EBV LMP1 NFkB)
Cc1c(C(N)=O)c(-c2ccccc2)nn1-c1ccccc1	none (no result: EWS-Fli inh)
COc1ccc(CNC(=S)Nc2ccc(-c3ccccc3)cc2)cc1	none
CCN1CCN(Cc2ccc(NC(=O)c3ccc(C)c(NC(=O)c4cccc5[nH]ccc45)c3)cc2C(F)(F)F)CC1	EBV LMP1 NFkB 62
Cc1cc(C)nc(CCNC(=O)c2cc(COc3ccc(F)cc3Cl)on2)n1	TROY NFkB inh 76
COc1ccc(CCNc2ccc(S(N)(=O)=O)cn2)cc1	none
CN(C(=O)COc1ccccc1C(=O)NCCOc1ccccc1)c1ccccc1	TWEAK Fn14 block 87.7, TROY NFkB inh 61.6, LGR2 antag 87.7 (no result: EWS-Fli inh)
Fc1ccc(-c2nnc(-n3nnc4ccccc43)c3ccccc23)cc1	EBV LMP1 NFkB 53 (no result: LGR2 antag, EWS-Fli inh)
O=C(Nc1ccc(Cl)cc1)Nc1nnc(CSCc2ccccc2)s1	none (no result: EWS-Fli inh)
O=C1NC[C@@H](c2ccccc2)OC(=O)[C@H](Cc2ccc(F)cc2)C/C=C\C[C@H]1CC(=O)N(CCO)Cc1ccccc1	none
C[C@@H]1CN([C@@H](C)CO)C(=O)c2cccc(NS(C)(=O)=O)c2O[C@H]1CN(C)C(=O)Nc1ccc2c(c1)OCO2	none (no result: TWEAK Fn14 block, TROY NFkB inh, EBV LMP1 NFkB)
Cc1ccc2nc(CSc3nc(C)ccc3C#N)[nH]c2c1	TWEAK Fn14 block 69.3, LGR2 antag 76.2
CCCNC(=O)[C@@H]1[C@@H](CO)[C@@H]2Cn3c(ccc(-c4ccccc4F)c3=O)[C@@H]2N1C	none (no result: TWEAK Fn14 block, TROY NFkB inh, EBV LMP1 NFkB)

Compound activity: PubChem, several laboratories
